Activity change, negative = inhibition data for 91 molecules are collected here from PubChem BioAssay AID2472 (National Center for Advancing Translational Sciences (NCATS), 2010).

Molecules are shown by their SMILES. Out of some 290,000 compounds screened, about 2,000 (0.69%) were called active. This is one part of a sample in which actives are shown more often than they occur. Cut-off read from the data, not from the text of the source: active = activity change below about -30%; inactive = the rest, inconclusive results apart.
% is set by controls: 0 for no effect and ±100 for the full control effect.

The assay can be described thus: qHTS Assay for Inhibitors of Fructose-1,6-bisphosphate Aldolase from Giardia Lamblia: Coupling assay counterscreen. The following applies: coupling enzyme system counterscreen, AmpLite Red fluorescence; at 58.2 µM (top of the series). In outline: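 Counterscreen lacking aldolase: glyceraldehyde-3-phosphate coupling-enzyme reagent preincubated 10 min at RT with compound (at 57.5 uM final), then substrate/coupling system with AmpLite Red added; fluorescence read at 525/598 nm after 20 min RT.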
Regarding `COc1cc(NC(=O)C2CCN(c3cnccn3)CC2)cc(OC)c1`, the activity change, negative = inhibition is -3.56% (inactive).

For `Cc1cccc(C)c1NC(=O)CN1C(=O)C(C)Oc2ccccc21` (stereo unspecified), the activity change, negative = inhibition was 0.123% (inactive).

Consider `Cc1onc(-c2ccccc2Cl)c1C(=O)OCC(=O)c1ccccc1`, for which the activity change, negative = inhibition was -1.67% (inactive).

As for `Cc1cccc(C(=O)Nc2ccc(C(=O)/C=C/c3cccs3)cc2)c1`, the activity change, negative = inhibition was -6.98% (inactive).

As for `O=c1c(O)c(Br)ccc2c(Br)c(O)c(O)c(O)c12`, the activity change, negative = inhibition is -45.3% (active).

With `CCN1C(=O)c2cccc3c(S(=O)(=O)Nc4ccccc4O)ccc1c23`, the activity change, negative = inhibition is -10.8% (inactive).

`CCOc1ccccc1/C=N/NC(=O)CNC(=O)COc1ccccc1`: the activity change, negative = inhibition is -43.5% (active).

`Cc1cccc(C(=O)Nc2nnc(S(=O)(=O)N3CCCCCC3)s2)c1`: the activity change, negative = inhibition is -16.7% (inactive).

As for `O=C(Nc1ccc2nccnc2c1)c1ccco1`, the activity change, negative = inhibition is -1.38% (inactive).

As to `CCOc1ccc2[nH]c(=O)c(C(c3nnnn3CCOC)N3CCOCC3)cc2c1` (stereo unspecified), the activity change, negative = inhibition was -2.27% (inactive).

On to `c1coc(-c2nc3nc4ccccc4n3nc2-c2ccco2)c1`, for which the activity change, negative = inhibition was -45.8% (active).

Turning to `COC(=O)N/N=C/c1cn(CCCOc2ccc(C)cc2)c2ccccc12`, the activity change, negative = inhibition is -8.57% (inactive).

`CCCCN(CC)C(=O)C1CCCN(S(=O)(=O)c2cccc3nsnc23)C1` (stereo unspecified): the activity change, negative = inhibition was -1.17% (inactive).

Consider `COc1ccc(S(=O)(=O)Nc2c(C)n(C)n(-c3ccccc3)c2=O)cc1`, for which the activity change, negative = inhibition is 0.385% (inactive).

On to `COc1cc(-c2c(-c3ccc4c(c3)OCO4)noc2C)ccc1F`, for which the activity change, negative = inhibition is 4.94% (inactive).

Take `CNS(=O)(=O)c1ccc(NC(=O)Nc2ccc3c(c2)OCO3)cc1`: the activity change, negative = inhibition is -1.22% (inactive).

As for `CCCN1CCC(=O)N(C(CSc2ccc(C)cc2)Cc2ccccc2)CC1` (stereo unspecified), the activity change, negative = inhibition is 2.31% (inactive).

For `CCN1C(=O)c2cccc3c(N)ccc1c23`, the activity change, negative = inhibition was -57.1% (active).

For `COc1ccc(CC(=O)N/N=C/c2cc([N+](=O)[O-])cc(Br)c2O)cc1`, the activity change, negative = inhibition was 8.72% (inactive).

Consider `COc1cc(OC)c2c(c1C(CCN1CCCCC1)c1ccc(N(C)C)cc1)OC(=O)CC2c1ccc(N(C)C)cc1` (stereo unspecified), for which the activity change, negative = inhibition was 0.0898% (inactive).

With `C=CC1=C2C=C(C3CC3)N(CC(C)C)C=C2C(=O)C(C)(OC(=O)c2ccco2)C1=O` (stereo unspecified), the activity change, negative = inhibition was -42.6% (active).

For the molecule `CC(=O)Nc1ccc(OCC(=O)NCc2ccc(C)cc2)cc1`, the activity change, negative = inhibition is 0.378% (inactive).

As for `Cc1cc(C)cc(C(=O)NCCN2CCOCC2)c1`, the activity change, negative = inhibition was 0.78% (inactive).

Turning to `CCOC(=O)c1cc2occc2n1CC(=O)NC1CCC(C)CC1` (stereo unspecified), the activity change, negative = inhibition was -0.298% (inactive).

`COc1ccc(CC(=O)Nc2c(C(N)=O)oc3ccccc23)cc1`: the activity change, negative = inhibition is 2.14% (inactive).

With `C=CC(C1=CC(=O)C=CC1=O)c1ccc(O)cc1` (stereo unspecified), the activity change, negative = inhibition was -27% (inactive).

With `Cc1cccc(OC(C)C(=O)N2CCc3ccccc3C2)c1` (stereo unspecified), the activity change, negative = inhibition is 3.66% (inactive).

With `Cc1ccc(S(=O)(=O)c2c(N)n(C)c3nc4ccccc4nc23)cc1`, the activity change, negative = inhibition is -4.65% (inactive).

Consider `O=C(CN1C(=O)c2ccccc2C1=O)NCc1ccc(C(=O)O)cc1`, for which the activity change, negative = inhibition was 0.209% (inactive).

`COCCNC(=O)CN(Cc1ccco1)C(=O)CCC(=O)Nc1nccs1`: the activity change, negative = inhibition was 0.963% (inactive).

On to `CCCN1CCN(CCCNC(=O)CN2C(=O)COc3ccccc32)CC1`, for which the activity change, negative = inhibition was -1.3% (inactive).

Consider `CC(=O)N1CCc2c(sc(NC(=O)CCS(=O)(=O)c3ccccc3)c2C#N)C1`, for which the activity change, negative = inhibition was 1.84% (inactive).

`CNC(=O)N1c2ccccc2C=Cc2ccccc21`: the activity change, negative = inhibition is -0.0842% (inactive).

Turning to `CC(C)(C)c1ccc(NC(=O)NCc2ccco2)cc1`, the activity change, negative = inhibition was -0.174% (inactive).

Consider `O=S(=O)(Nc1ccc2nc(-c3ccco3)[nH]c2c1)c1ccccc1`, for which the activity change, negative = inhibition is -35.1% (active).

As for `COC(=O)c1ccc(NC(=O)CSc2nnc(CNc3ccc(OC)cc3)n2C)cc1`, the activity change, negative = inhibition is -19.7% (inactive).

Regarding `CC(=O)Oc1cc2c(C(=O)NCCN3CCOCC3)c(C)oc2c2ccccc12`, the activity change, negative = inhibition is -40.7% (active).

On to `COc1ccc(-c2c(-c3ccc(OC)cc3O)nc(C)nc2C(F)(F)F)cc1`, for which the activity change, negative = inhibition is 2.62% (inactive).

Consider `CC(C)(C)c1cc(C(=O)N/N=C/c2ccc([N+](=O)[O-])s2)n[nH]1`, for which the activity change, negative = inhibition is 1.27% (inactive).

On to `COc1cccc(OCc2cc(C(=O)N3CCN(C(=O)c4ccco4)CC3)no2)c1`, for which the activity change, negative = inhibition is -0.102% (inactive).

For `Cc1ccc(OCc2nc3ccccc3n2C)cc1`, the activity change, negative = inhibition is -0.274% (inactive).

In the case of `COc1ccccc1C1C(C(N)=O)=C(C)Nc2nc(CCCO)nn21` (stereo unspecified), the activity change, negative = inhibition was 1.82% (inactive).

As to `O=c1o[nH]c(-c2ccccc2)c1N=Nc1c(F)cccc1Cl`, the activity change, negative = inhibition is 5.04% (inactive).

On to `COc1ccc(N2CCN(C(=O)CCSCc3ccccc3F)CC2)cc1`, for which the activity change, negative = inhibition was 2.76% (inactive).

Take `CC1(c2ccc3ccccc3c2)NC(=O)N(CC(N)=O)C1=O` (stereo unspecified): the activity change, negative = inhibition was -1.62% (inactive).

`COc1ccc(C(=O)N2CCC3(CC2)CCN(c2ccccn2)CC3)cc1`: the activity change, negative = inhibition was -4.93% (inactive).

Regarding `Cc1cc(C)cc(C#CC2C=CC(Oc3ccc(C4CCCC4)cc3)C(CO)O2)c1` (stereo unspecified), the activity change, negative = inhibition was -0.466% (inactive).

Regarding `Cc1ccccc1NC(=O)N1CCCC1C(=O)NCc1ccccc1` (stereo unspecified), the activity change, negative = inhibition was 2.24% (inactive).

With `COc1ccc(N2C(=O)c3ccccc3NC2c2ccc(OC)c(CN3CCOCC3)c2)cc1` (stereo unspecified), the activity change, negative = inhibition is -1.28% (inactive).

On to `CC(=O)n1c(C=Nc2ccccc2)c(O)c2ccccc21`, for which the activity change, negative = inhibition was 0.601% (inactive).

`Cc1cc(C)c([N+](=O)[O-])cc1-c1ccc(/C=N/NC(=O)c2nonc2N)o1`: the activity change, negative = inhibition is 2.52% (inactive).

Regarding `CCCCC/C=C\C/C=C\C/C=C\CCCCC(=O)NCC(=O)O`, the activity change, negative = inhibition was 4.26% (inactive).

Turning to `CCOC(=O)c1cc2occc2n1CC(=O)N1CCN(C(=O)c2ccco2)CC1`, the activity change, negative = inhibition was 2.42% (inactive).

In the case of `NS(=O)(=O)c1cccc(NC(=O)CC23CC4CC(CC(Br)(C4)C2)C3)c1`, the activity change, negative = inhibition is -0.295% (inactive).

Take `COc1ccc(CCC(C)N2CCc3ccccc3C2)cc1` (stereo unspecified): the activity change, negative = inhibition was -2.37% (inactive).

As for `COc1cc(N=Cc2c(O)[nH]c3ccccc23)cc(OC)c1OC`, the activity change, negative = inhibition was -1.7% (inactive).

Take `Oc1ccc(N=Cc2sc3ccccc3c2Cl)cc1`: the activity change, negative = inhibition is -45.3% (active).

Consider `C[C@H]1Cc2c(-c3ccccc3)nc3c(c2CO1)CN(S(=O)(=O)c1ccc(Cl)c2nonc12)CC3`, for which the activity change, negative = inhibition was 2.12% (inactive).

In the case of `O=Cc1cn(-c2ccccc2)nc1-c1ccccn1`, the activity change, negative = inhibition is 0.364% (inactive).

Regarding `O=c1[nH]c2ccccc2n2c(-c3ccccc3)nnc12`, the activity change, negative = inhibition was -62.8% (active).

Take `Oc1ccc2ccccc2c1C=Nc1ccccc1`: the activity change, negative = inhibition was -34.9% (active).

As for `CC[C@@H](C)[C@H](NC(=O)CCc1c(C)c2cc3c4c(oc3c(C)c2oc1=O)CCCC4)C(=O)O`, the activity change, negative = inhibition is 0.476% (inactive).

For the molecule `N#CC1=C(N)Oc2[nH]c(=S)[nH]c(=O)c2C12C(=O)Nc1ccccc12` (stereo unspecified), the activity change, negative = inhibition is -33.1% (active).

Take `COc1ccc(S(=O)(=O)N2CCCC(C(=O)NCCCn3ccnc3)C2)cc1OC` (stereo unspecified): the activity change, negative = inhibition was -2.16% (inactive).

For `C=CCn1c(CNC(=O)c2ccco2)nnc1SCC(=O)c1ccc(OC)cc1`, the activity change, negative = inhibition is 1.42% (inactive).

Consider `Cc1coc2c(O)cc3c(c12)OC1(N2CCCCC2)C(=O)NCCCC31` (stereo unspecified), for which the activity change, negative = inhibition was -43.7% (active).

Regarding `CC[N+](C)(CC)CCC[n+]1c(-c2ccccc2)c2cc(N)ccc2c2ccc(N)cc21`, the activity change, negative = inhibition was -38.7% (active).

For `COc1ccc(NC(=O)C2CCC(CNC(=O)[C@@H]3Cc4ccccc4CN3)CC2)cc1` (stereo partly specified), the activity change, negative = inhibition was 0.0857% (inactive).

Consider `O=c1ccc2cc(S(=O)(=O)Nc3ccccc3F)ccc2o1`, for which the activity change, negative = inhibition was 2.93% (inactive).

For `O=C(CN1C(=O)COc2ccccc21)Nc1ccc(F)cc1`, the activity change, negative = inhibition is -7.46% (inactive).

Take `CCCCn1c(SCC(=O)NCC2CCCO2)nc2ccc(N3CCOCC3)cc2c1=O` (stereo unspecified): the activity change, negative = inhibition is -43.6% (active).

For the molecule `COc1ccc(C(=O)CCc2ccccc2O)c(OC)c1`, the activity change, negative = inhibition is -0.998% (inactive).

Regarding `COc1ccc(CN2CCCC(N3CCc4ccccc4C3)C2)c(O)c1` (stereo unspecified), the activity change, negative = inhibition is 0.955% (inactive).

Consider `COC(=O)C1=C(C(=O)OC)[C@@H]2Nc3ccccc3[C@@]23C[C@@H](C(=O)OC)N(S(=O)(=O)c2ccc([N+](=O)[O-])cc2)C3=N1`, for which the activity change, negative = inhibition is -1.96% (inactive).

As to `CCOC(=O)CSc1nccc(N(C)C)c1C#N`, the activity change, negative = inhibition is -0.791% (inactive).

For `COc1ccc(C2CC(O)(c3ccccc3)Oc3cc(C)cc(C)c32)cc1` (stereo unspecified), the activity change, negative = inhibition is -4.71% (inactive).

On to `CC1=C(C(N)=O)C(c2ccc(F)cc2)n2nc(CCCO)nc2N1` (stereo unspecified), for which the activity change, negative = inhibition is -0.212% (inactive).

As for `O=C(CC(n1cncn1)C(Cl)(Cl)Cl)c1ccc([N+](=O)[O-])cc1` (stereo unspecified), the activity change, negative = inhibition was -0.311% (inactive).

With `O=C(Nc1ccccc1N1CCOCC1)c1ccc(OCc2cscn2)cc1`, the activity change, negative = inhibition is -3.06% (inactive).

On to `CC(C)(O/N=C(\C(=O)N[C@@H]1C(=O)N2C(C(=O)[O-])=C(C[n+]3ccccc3)CS[C@@H]12)c1csc(N)n1)C(=O)O`, for which the activity change, negative = inhibition is 1.97% (inactive).

`CC(=O)OCC(NC(=O)C(Cc1ccccc1)NC(=O)OC(C)(C)C)C1OC(n2ccc(=O)[nH]c2=O)C(OC(C)=O)C1OC(C)=O` (stereo unspecified): the activity change, negative = inhibition is 0.391% (inactive).

With `O=C(N/N=C/c1c[nH]c2ccccc12)c1ccccc1O`, the activity change, negative = inhibition is 1.26% (inactive).

`COc1cccc(CN(C)C(=O)CC23CC4CC(CC(C4)C2)C3)c1OC`: the activity change, negative = inhibition is -1.24% (inactive).

In the case of `CC(C)N(C(=O)c1ccc(-c2ccccc2F)cc1)C(C)C`, the activity change, negative = inhibition was -0.0112% (inactive).

`COc1ccc(-c2ccc(OC)c(C3C4C=CCC(C)C4C(=O)N3Cc3ccccc3)c2)cc1C` (stereo unspecified): the activity change, negative = inhibition was -0.316% (inactive).

As to `COc1cc(Cl)c(C)cc1NC(=O)CN1CCCCCC1`, the activity change, negative = inhibition is 0.688% (inactive).

With `CC(C)CC[n+]1ccn(C2=C([O-])c3ccccc3C(=O)/C2=N\S(=O)(=O)c2ccccc2)c1`, the activity change, negative = inhibition was -54.9% (active).

Turning to `O=C(CN1C(=O)COc2ccccc21)NCCN1CCc2ccccc2C1`, the activity change, negative = inhibition is -31.2% (active).

With `Cc1ccc(CNC(=O)C2(C(F)(F)F)C/C(=C\CCO)CCCO2)o1` (stereo unspecified), the activity change, negative = inhibition was 3.8% (inactive).

On to `Cc1c(S(=O)(=O)O)oc2c1C(=O)C(=O)c1c-2ccc2c1CCCC2(C)C`, for which the activity change, negative = inhibition is -38.9% (active).

As for `COCCNC(=O)Nc1ccc2nc(-c3ccco3)c(-c3ccco3)nc2c1`, the activity change, negative = inhibition was -35% (active).
